PubChem BioAssay (NCI)
Where “and” joins values, the source holds several entries; their conditions need not be identical. Equal values may be shown once. This is part of a sample that, as a whole, favours compounds with a hit. Of some 79,000 tested, about 15% had one in any assay. Some structures have more than one record in an assay (separate samples or runs), and their calls can disagree. Calls of active or inactive are those of the source. Cut-off read from the data, not from the text of the source: active = growth inhibition above about 70%; inactive = the rest.

How the values were obtained:
[1] = NCI Yeast Anticancer Drug Screen. Data for the rad50 strain (AID 155);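 note: 0% = growth of vehicle-only cultures of the same strain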; details: S. cerevisiae rad50 strain growth inhibition, stronger effect = higher value
Summary of the method: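 Inhibition values express reduced yeast growth in compound-treated cultures relative to vehicle-treated controls.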

[2] = NCI Yeast Anticancer Drug Screen. Data for the mec2-1 strain (AID 157); details: S. cerevisiae mec2-1 strain, stronger effect = higher value
Summary of the method: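 Each compound was tested on mec2-1 yeast, a strain altered in DNA damage repair or cell cycle control. Growth inhibition is reported relative to vehicle.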

[3] = NCI Yeast Anticancer Drug Screen. Data for the sgs1 mgt1 strain (AID 161);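 note: 0% = growth of cultures given vehicle only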; details: S. cerevisiae sgs1 mgt1 strain, stronger effect = higher value
Summary of the method: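 Mutant yeast exposed to compound; growth scored against vehicle-only wells.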

[4] = NCI Yeast Anticancer Drug Screen. Data for the cln2 rad14 strain (AID 165);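 note: 0% = growth equal to vehicle treated cultures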; details: S. cerevisiae cln2 rad14 strain, stronger effect = higher value
Summary of the method: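 Test compounds were added to cln2 rad14 yeast cultures; inhibition of growth was then determined by comparison with vehicle treatment.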

[5] = NCI Yeast Anticancer Drug Screen. Data for the bub3 strain (AID 167); details: S. cerevisiae bub3 mutant strain, stronger effect = higher value
Summary of the method: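 Steps: expose the mutant yeast strain to compound; grow alongside vehicle-treated cultures; measure growth; express inhibition against the vehicle cultures.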

[6] = NCI Yeast Anticancer Drug Screen. Data for the mlh1 rad18 strain (AID 175); details: S. cerevisiae mlh1 rad18 strain growth inhibition, stronger effect = higher value
Summary of the method: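 Inhibition values reflect reduced growth of mutant yeast versus vehicle-treated controls following compound exposure; the mutations affect DNA damage repair.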

[7] = at 5.0 µM (retest, dose inferred, filed as 0.5)
[8] = at 50.0 µM (retest, dose inferred, filed as 5.0)

Measured: growth inhibition

O=C(Nc1ccc(C(=O)O)c(O)c1)c1ccccc1
inactive: [1]; [7] -2% | [1]; [8] 40% | [1]; at 50.0 µM 1.35% and -5.6% | [2]; [7] -12% | [2]; [8] -26% | [2]; at 50.0 µM 0.7% and -0.4% | [3]; [7] 0% | [3]; [8] 0% | [3]; at 50.0 µM -20% and 3.05% | [4]; [7] -4% | [4]; [8] -5% | [4]; at 50.0 µM -26.9% and 14.5% | [5]; [7] 1% | [5]; [8] 6% | [5]; at 50.0 µM 15.7% and 12.3% | [6]; [7] -3% | [6]; [8] 6% | [6]; at 50.0 µM 8.1% and -3.2%

CC(NC(=O)C(N)Cc1ccccc1)C(=O)NC1C(CO)OC(n2cnc3c(N)ncnc32)C1O (stereo unspecified)
inactive: [1]; [7] 0% | [1]; [8] -1% | [1]; at 50.0 µM 32.2% | [2]; [7] 2% | [2]; [8] 17% | [3]; [7] -5% | [3]; [8] -20% | [3]; at 50.0 µM 3.5% | [4]; [7] 0% | [4]; [8] -6% | [5]; [7] -3% | [5]; [8] -4% | [6]; [7] 12% | [6]; [8] 32% | [6]; at 50.0 µM 69.5%
active: [2]; at 50.0 µM 76.9% | [4]; at 50.0 µM 97.7% | [5]; at 50.0 µM 96.5%

CN1C(c2ccccc2)CC(=NO)CC1c1ccccc1 (stereo unspecified)
30.4% (inactive) and 85.2% (active): [6]; at 50.0 µM
24.6% (inactive) and 93.9% (active): [1]; at 50.0 µM
inactive: [1]; [7] 18% | [1]; [8] 58% | [2]; [7] 1% | [2]; [8] 45% | [2]; at 50.0 µM 6.35% and 27.3% | [3]; [7] 6% | [3]; [8] 58% | [4]; [7] -12% | [4]; [8] 20% | [4]; at 50.0 µM 5.8% and 32.3% | [5]; [7] 7% | [5]; [8] 23% | [5]; at 50.0 µM -7.15% and 62% | [6]; [7] -1% | [6]; [8] 41%
3.9% (inactive) and 82.2% (active): [3]; at 50.0 µM

NNc1nc2ccccc2s1
4.4% (inactive) and 72.5% (active): [3]; at 50.0 µM
inactive: [1]; [7] 14% | [1]; [8] 34% | [1]; at 50.0 µM 1.3% and 47.8% | [2]; [7] 10% | [2]; [8] 32% | [2]; at 50.0 µM -37% and 42.6% | [3]; [7] 2% | [3]; [8] 38% | [4]; [7] 8% | [4]; [8] 3% | [4]; at 50.0 µM 0.55% and 8.6% | [6]; [7] 37% | [6]; [8] 64%
-7.35% (inactive) and 88.2% (active): [6]; at 50.0 µM

Cc1ccc(S(=O)(=O)N/N=C2/C(=O)c3cccc4cccc2c34)cc1
active: [1]; [8] 74% | [3]; [8] 76% | [6]; [8] 92%
inactive: [1]; [7] 6% | [1]; at 50.0 µM 64.5% | [2]; [7] -15% | [2]; [8] 64% | [2]; at 50.0 µM 12.8% | [3]; [7] 10% | [3]; at 50.0 µM 55.8% | [4]; [7] 2% | [4]; [8] 39% | [4]; at 50.0 µM 30.5% | [5]; [7] 0% | [5]; [8] 55% | [5]; at 50.0 µM 0.25% | [6]; [7] 33% | [6]; at 50.0 µM 24.8%

CC[N+](CC)=c1ccc2nc3c(cc(N)c4ccccc43)oc-2c1
71.5% (active) and -20.9% (inactive): [1]; at 50.0 µM
inactive: [1]; [7] -8% | [1]; [8] 42% | [2]; [7] -1% | [2]; [8] 39% | [2]; at 50.0 µM 52.5% and -17.7% | [3]; [7] -9% | [3]; [8] 42% | [3]; at 50.0 µM 38.1% | [4]; [7] -14% | [4]; [8] 7% | [4]; at 50.0 µM 38% | [6]; [7] -6% | [6]; [8] 27% | [6]; at 50.0 µM 68.8% and -28.9%

COC(=O)C1c2cc3c(cc2C(OC2OC(C)C(OC)C(C)(OC)C2OC)CC1(C)O)C(=O)c1c(O)cc2c(c1C3=O)OC1OC2(C)C(O)C([N+](C)(C)[O-])C1O (stereo unspecified)
active: [1]; at 50.0 µM 70.4%
inactive: [1]; [7] 7% | [1]; [8] 65% | [2]; [7] 3% | [2]; [8] 8% | [2]; at 50.0 µM 61.4% | [3]; [7] -2% | [3]; [8] 27% | [3]; at 50.0 µM 65.8% | [4]; [7] 24% | [4]; [8] 39% | [4]; at 50.0 µM 47.6% | [6]; [7] -8% | [6]; [8] 57% | [6]; at 50.0 µM 54.5%

CC(NNC(=S)N1CCN(c2ccccn2)CC1)c1nccc2ccccc12 (stereo unspecified)
active: [1]; [8] 98% | [2]; [8] 98% | [3]; [8] 99% | [4]; [8] 98% | [6]; [8] 98%
inactive: [1]; [7] 26% | [1]; at 50.0 µM 69.1% | [2]; [7] 51% | [2]; at 50.0 µM 22.1% | [3]; [7] 58% | [3]; at 50.0 µM 1.8% | [4]; [7] 63% | [4]; at 50.0 µM 8.35% | [6]; [7] 49%
